Here are results for 17 compounds from ChEMBL document CHEMBL1961873, “Compounds: GSK PKIS; Assays: Nanosyn kinase panel” (2012).

Assay [1] addresses Ephrin type-A receptor 2 (Homo sapiens) (UniProt P29317). Particulars: at 0.1 µM.
Assay [2] shares this target. Particulars: at 1 µM.
For assay [3], the target named is T1, Ephrin type-A receptor 3 (Homo sapiens) (UniProt P29320).
T1 sequence (whole entry): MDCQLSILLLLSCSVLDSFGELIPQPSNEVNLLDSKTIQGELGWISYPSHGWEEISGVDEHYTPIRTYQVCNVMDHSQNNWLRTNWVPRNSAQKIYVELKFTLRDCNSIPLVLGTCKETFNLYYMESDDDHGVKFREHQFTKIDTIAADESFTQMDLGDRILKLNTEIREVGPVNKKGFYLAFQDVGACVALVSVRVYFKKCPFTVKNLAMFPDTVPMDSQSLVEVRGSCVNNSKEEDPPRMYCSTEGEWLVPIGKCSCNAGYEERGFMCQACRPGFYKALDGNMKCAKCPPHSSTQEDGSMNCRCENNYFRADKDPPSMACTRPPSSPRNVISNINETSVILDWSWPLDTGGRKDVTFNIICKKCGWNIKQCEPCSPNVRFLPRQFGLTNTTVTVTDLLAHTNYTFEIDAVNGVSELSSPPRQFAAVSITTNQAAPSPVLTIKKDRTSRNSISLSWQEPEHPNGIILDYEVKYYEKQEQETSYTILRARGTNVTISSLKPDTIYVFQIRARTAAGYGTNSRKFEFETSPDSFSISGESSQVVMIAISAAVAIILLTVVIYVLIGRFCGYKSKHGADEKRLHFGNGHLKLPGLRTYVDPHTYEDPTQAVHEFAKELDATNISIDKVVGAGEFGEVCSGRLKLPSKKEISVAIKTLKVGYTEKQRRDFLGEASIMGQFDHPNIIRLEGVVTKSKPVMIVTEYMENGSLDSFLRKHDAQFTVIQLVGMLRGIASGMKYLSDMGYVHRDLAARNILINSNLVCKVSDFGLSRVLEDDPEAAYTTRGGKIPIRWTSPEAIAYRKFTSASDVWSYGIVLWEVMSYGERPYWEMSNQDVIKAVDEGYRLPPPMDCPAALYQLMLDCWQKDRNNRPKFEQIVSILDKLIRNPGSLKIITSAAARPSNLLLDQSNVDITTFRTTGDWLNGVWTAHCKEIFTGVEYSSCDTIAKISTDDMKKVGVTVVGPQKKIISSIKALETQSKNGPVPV
The following applies: at 0.1 µM.

Assay [4] addresses T1, Ephrin type-A receptor 3 (Homo sapiens). The following applies: at 1 µM.
Assay [5] deals with Ephrin type-A receptor 4 (Homo sapiens) (UniProt P54764). The following applies: at 0.1 µM.
Chain of Ephrin type-A receptor 4 (Homo sapiens) (P54764 whole entry): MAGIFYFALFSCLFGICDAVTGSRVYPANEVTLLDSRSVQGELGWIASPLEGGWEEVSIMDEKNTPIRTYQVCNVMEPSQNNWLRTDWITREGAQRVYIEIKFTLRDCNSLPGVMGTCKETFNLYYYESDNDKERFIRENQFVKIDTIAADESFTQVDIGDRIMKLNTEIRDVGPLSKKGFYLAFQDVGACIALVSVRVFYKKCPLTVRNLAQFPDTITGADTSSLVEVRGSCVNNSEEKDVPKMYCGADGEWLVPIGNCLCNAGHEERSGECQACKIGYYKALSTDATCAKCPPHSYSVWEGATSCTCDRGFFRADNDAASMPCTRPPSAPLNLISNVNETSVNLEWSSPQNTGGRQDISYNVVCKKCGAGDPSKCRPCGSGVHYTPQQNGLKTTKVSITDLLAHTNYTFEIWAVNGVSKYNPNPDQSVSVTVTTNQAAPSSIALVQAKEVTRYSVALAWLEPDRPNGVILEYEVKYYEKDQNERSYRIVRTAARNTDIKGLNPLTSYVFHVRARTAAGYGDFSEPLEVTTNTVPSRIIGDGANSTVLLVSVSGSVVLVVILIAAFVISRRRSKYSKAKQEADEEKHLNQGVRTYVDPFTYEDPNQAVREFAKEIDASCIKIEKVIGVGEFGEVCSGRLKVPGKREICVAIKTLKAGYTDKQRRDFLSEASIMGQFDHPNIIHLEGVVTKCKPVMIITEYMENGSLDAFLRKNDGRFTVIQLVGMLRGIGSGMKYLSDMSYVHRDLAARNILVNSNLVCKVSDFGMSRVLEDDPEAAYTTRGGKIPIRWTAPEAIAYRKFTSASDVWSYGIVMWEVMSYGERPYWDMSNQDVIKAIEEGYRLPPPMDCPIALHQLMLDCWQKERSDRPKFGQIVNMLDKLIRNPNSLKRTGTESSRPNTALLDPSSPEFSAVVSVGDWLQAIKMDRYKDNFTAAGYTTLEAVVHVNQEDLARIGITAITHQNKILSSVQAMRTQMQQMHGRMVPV
Assay [6] has the same target. The following applies: at 1 µM.
Assay [7] concerns the target T2, Ephrin type-B receptor 2 (Homo sapiens) (UniProt P29323).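 Note: reported as mean inhibition of EPHB2, from the GSK PKIS dataset.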
T2 sequence (whole entry): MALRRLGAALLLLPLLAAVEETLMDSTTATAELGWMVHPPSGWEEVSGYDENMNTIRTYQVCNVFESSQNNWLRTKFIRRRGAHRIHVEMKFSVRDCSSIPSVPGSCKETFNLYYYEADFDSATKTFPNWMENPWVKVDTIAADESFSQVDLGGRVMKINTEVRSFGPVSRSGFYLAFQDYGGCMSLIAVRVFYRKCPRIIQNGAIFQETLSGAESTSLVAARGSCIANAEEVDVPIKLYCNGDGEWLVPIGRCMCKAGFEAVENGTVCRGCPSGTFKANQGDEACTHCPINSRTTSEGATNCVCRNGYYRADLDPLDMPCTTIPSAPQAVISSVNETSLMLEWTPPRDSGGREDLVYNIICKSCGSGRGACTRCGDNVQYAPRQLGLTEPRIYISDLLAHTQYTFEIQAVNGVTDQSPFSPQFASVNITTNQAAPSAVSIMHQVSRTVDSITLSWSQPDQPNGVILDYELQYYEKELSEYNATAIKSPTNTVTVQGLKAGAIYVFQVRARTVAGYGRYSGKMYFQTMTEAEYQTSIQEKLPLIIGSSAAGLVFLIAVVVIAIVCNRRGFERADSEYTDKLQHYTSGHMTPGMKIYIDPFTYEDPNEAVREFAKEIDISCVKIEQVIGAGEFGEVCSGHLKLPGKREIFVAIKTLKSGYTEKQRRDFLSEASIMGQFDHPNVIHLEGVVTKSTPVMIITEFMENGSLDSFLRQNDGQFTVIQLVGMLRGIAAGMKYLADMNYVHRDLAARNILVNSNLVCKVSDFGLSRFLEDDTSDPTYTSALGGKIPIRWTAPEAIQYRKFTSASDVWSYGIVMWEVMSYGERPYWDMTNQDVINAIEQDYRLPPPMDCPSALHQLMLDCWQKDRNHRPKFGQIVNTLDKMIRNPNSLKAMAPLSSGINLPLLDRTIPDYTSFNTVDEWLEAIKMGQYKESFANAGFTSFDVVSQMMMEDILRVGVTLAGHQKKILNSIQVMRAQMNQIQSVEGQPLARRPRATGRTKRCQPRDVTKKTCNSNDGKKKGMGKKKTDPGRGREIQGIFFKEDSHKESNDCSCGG
The following applies: at 0.1 µM.

Assay [8] deals with Epidermal growth factor receptor (Homo sapiens), P00533 [T790M]. Particulars: at 1 µM.
Chain of Epidermal growth factor receptor (Homo sapiens), P00533 [T790M] (P00533 whole entry T790M): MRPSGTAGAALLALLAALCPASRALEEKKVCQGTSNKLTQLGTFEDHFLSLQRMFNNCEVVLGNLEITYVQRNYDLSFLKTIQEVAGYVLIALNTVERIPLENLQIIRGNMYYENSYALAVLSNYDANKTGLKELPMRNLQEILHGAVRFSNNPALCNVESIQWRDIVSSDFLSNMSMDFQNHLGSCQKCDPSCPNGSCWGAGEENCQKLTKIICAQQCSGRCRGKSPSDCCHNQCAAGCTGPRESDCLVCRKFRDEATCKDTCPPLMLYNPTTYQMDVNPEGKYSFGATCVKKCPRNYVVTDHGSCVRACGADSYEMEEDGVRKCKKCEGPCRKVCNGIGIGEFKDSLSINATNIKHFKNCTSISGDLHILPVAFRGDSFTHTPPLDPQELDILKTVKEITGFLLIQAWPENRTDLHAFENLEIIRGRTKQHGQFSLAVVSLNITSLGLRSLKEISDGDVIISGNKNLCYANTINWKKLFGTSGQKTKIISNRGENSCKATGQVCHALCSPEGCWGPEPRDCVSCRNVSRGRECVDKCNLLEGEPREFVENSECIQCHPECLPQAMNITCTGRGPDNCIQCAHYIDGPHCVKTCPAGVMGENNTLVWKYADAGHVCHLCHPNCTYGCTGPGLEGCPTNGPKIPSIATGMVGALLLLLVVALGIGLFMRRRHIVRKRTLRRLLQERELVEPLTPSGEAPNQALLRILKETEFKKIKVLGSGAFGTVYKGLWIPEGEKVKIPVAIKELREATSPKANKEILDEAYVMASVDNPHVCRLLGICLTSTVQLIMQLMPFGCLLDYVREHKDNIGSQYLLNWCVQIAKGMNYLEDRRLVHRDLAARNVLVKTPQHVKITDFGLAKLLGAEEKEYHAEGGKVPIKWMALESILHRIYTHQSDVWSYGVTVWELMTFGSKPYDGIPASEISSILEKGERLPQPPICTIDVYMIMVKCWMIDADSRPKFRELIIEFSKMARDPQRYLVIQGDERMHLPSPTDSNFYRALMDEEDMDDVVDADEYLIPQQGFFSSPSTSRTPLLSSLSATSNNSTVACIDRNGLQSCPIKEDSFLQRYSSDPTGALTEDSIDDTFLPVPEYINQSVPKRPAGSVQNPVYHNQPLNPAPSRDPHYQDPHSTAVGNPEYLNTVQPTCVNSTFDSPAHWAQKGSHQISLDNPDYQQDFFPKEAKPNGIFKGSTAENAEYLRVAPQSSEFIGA
For assay [9], the system named is Epidermal growth factor receptor (Homo sapiens), P00533 [L858R,T790M]. Particulars: at 0.1 µM.
Chain of Epidermal growth factor receptor (Homo sapiens), P00533 [L858R,T790M] (P00533 whole entry T790M/L858R, looked up): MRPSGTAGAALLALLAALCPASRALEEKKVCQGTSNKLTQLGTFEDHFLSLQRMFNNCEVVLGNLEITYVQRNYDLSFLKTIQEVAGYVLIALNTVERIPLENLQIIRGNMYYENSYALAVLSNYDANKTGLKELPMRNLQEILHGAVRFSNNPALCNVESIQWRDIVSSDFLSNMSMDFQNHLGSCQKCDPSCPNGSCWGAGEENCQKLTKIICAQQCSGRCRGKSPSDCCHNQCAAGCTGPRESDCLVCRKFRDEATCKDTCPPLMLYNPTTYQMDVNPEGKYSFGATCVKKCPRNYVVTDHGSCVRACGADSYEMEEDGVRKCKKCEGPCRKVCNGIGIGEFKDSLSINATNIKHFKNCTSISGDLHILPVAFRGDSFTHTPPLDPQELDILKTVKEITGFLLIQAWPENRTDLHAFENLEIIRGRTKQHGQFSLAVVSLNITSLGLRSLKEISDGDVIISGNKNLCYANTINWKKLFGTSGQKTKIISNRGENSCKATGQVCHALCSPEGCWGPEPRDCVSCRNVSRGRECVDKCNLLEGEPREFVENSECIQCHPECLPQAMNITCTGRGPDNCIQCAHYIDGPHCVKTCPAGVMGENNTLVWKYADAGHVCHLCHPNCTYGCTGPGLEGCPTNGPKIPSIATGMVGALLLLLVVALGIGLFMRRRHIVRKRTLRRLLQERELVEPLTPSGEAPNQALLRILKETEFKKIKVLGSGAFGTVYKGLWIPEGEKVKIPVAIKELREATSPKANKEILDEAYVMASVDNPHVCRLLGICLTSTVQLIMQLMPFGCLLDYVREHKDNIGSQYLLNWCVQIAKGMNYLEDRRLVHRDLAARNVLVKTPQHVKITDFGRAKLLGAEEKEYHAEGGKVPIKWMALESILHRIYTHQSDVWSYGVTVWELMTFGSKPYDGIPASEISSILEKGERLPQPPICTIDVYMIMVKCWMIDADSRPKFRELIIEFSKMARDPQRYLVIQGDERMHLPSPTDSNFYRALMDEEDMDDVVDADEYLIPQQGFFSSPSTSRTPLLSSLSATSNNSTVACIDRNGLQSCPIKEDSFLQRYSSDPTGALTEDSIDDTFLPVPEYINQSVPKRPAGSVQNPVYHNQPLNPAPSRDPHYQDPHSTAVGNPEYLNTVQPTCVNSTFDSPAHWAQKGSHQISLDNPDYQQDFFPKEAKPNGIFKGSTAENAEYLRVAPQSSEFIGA
The test system is the same in assay [10]. Particulars: at 1 µM.

Chain of Ephrin type-A receptor 2 (Homo sapiens) (P29317 whole entry): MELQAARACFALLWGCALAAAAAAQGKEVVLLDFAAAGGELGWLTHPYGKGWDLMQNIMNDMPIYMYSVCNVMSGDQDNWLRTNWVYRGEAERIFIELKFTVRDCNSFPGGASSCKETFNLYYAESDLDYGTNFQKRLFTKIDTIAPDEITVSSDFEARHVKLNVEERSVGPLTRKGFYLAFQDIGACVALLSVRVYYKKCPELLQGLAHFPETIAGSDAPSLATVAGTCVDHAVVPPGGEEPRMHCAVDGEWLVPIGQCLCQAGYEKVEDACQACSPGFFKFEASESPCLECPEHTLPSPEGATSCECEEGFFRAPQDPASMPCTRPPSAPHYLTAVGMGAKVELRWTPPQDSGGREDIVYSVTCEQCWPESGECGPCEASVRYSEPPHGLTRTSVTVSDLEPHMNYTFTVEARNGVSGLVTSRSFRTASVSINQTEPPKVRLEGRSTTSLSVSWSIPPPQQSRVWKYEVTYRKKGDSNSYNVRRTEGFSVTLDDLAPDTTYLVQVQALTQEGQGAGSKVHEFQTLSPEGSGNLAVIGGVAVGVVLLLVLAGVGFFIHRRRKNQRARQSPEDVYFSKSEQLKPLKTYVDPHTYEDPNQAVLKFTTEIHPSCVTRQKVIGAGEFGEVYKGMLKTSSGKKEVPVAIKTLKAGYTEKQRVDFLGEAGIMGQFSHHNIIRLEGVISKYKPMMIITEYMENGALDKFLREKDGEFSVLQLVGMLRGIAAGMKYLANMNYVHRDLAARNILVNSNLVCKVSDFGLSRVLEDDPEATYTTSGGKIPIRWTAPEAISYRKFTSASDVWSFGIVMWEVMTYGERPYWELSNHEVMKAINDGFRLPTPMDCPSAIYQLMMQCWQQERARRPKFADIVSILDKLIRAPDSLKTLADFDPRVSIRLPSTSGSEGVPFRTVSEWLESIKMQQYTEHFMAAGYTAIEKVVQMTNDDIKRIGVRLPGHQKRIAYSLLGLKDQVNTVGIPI

What is called inhibition is the relative decrease from the control value, in per cent. Consider `CN(C)C(=O)O[C@H]1CN[C@H](C#Cc2cc3ncnc(Nc4ccc(OCc5cccc(F)c5)c(Cl)c4)c3s2)C1`, for which the inhibition in [1] is -0.69%; in assay [2], 0.86%; in assay [3] it was 2.97%; in assay [4], 4.79%; in assay [5] it was 7.54%; in assay [6], 8.32%. The inhibition in [7] worked out at 9.47%.
`Cc1ccc(Nc2ccnc(Nc3cccc(C(N)=O)c3)n2)cc1O`: the inhibition came out at 14.9% in assay [8]; 2.53% in [9]; 5.38% in assay [10]; 1.66% in assay [1]; 23.3% in assay [2]; 14.3% in [3]. For the same compound, the inhibition in assay [4] came to 33.9%; in assay [5], 17.1%; in assay [6] it was 62.9%; in assay [7] it was 8.62%.
Regarding `NS(=O)(=O)c1ccc(-c2cc3ccncc3cc2OCc2ccccc2)cc1`, the inhibition stood at 4.44% in assay [8]; 2.11% in [9]; 2.39% in assay [10]; 0.69% in assay [1]; 0.7% in assay [2]; 2.29% in assay [3]. The inhibition in assay [4] came out at 3.77%; in assay [5], 9.03%; in [6], 10.4%; in [7], 7.31%.
`NS(=O)(=O)c1cccc(Nc2cc(-c3ccc(F)cc3)n[nH]2)c1`: the inhibition in [8] turned out to be 3.89%; in [9], 0.96%; in assay [10] it was 2.35%; in assay [1] it was 0.44%; in assay [2], 0.73%; in assay [3], 4.22%. Besides, the inhibition is 4.16% in [4], 8.18% in [5], 10% in assay [6] and 5.43% in assay [7].
As to `Cc1cc(-c2ccccn2)cc(C)c1/C=C/c1cncc(-c2nn[nH]n2)c1`, the inhibition in assay [8] is 1.45%; in [9], -2.34%; in assay [10] it was 3.4%; in [1], 0.59%; in assay [2], 2.96%; in assay [3], 3.5%. For the same compound, the inhibition in [4] was 4.9%; in [5], 6.16%; in assay [6], 17.3%; in assay [7], 5.94%.
In the case of `COc1cc2ncnc(Nc3ccc(C)c(O)c3)c2cc1OC`, the inhibition was found to be 31.2% in [8]; 3.9% in [9]; 13.5% in assay [10]; 2.35% in assay [1]; 10.6% in assay [2]; 6.24% in assay [3]. Moreover, the inhibition turned out to be 16.7% in assay [4], 15.9% in assay [5], 49.9% in assay [6] and 11.1% in assay [7].
Take `ON=C1CCc2cc(-c3nc(C4CCNCC4)[nH]c3-c3ccncc3)ccc21`: the inhibition in [8] is -1.84%; in assay [9], -1.88%; in [10], 0.18%; in assay [1], 1.25%; in assay [2], 0.6%; in [3], 0.3%. Besides, the inhibition was -2.2% in assay [4], -1.9% in assay [5], -7.94% in [6] and -5.22% in assay [7].
For the compound `Cc1ccc2c(c1)/C(=N/Nc1ccc(S(N)(=O)=O)cc1)C(=O)N2`, the inhibition in [8] is -3%; in assay [9], -4.55%; in assay [10], -2.96%; in assay [1] it was 1.34%; in assay [3], -0.01%; in assay [4], 2.43%. In addition, the inhibition in [5] is -0.11%; in assay [6] it was -5.42%; in [7] it was -2.4%.
For `Cc1nc(-c2ccccc2)n2nc(NCCCN3CCOCC3)ncc12`, the inhibition was 2% in [8]; -0.39% in assay [9]; 3.29% in [10]; 0.3% in [1]; -0.95% in assay [2]; 3.7% in assay [3]. The inhibition is 4.01% in [4], 5.25% in [5], 8.81% in assay [6] and -0.43% in assay [7].
`C[C@@H](Oc1cc(-n2cnc3ccc(OC[C@@H](O)CO)cc32)sc1C(N)=O)c1ccccc1Cl`: the inhibition was -1.48% in assay [8]; -1.15% in assay [9]; -0.33% in assay [10]; -4.23% in assay [1]; -4.51% in [2]; -2.37% in assay [3]. Further, the inhibition in [4] was 1.69%; in assay [5] it was -2.22%; in assay [6], -0.2%; in assay [7] it was -0.2%.
With `Cc1cc(O)cc(C)c1/C=C/c1cncc(C(=O)N(C)C)c1`, the inhibition in assay [8] is 0.44%; in assay [9], -0.03%; in [10], -0.26%; in assay [1], 2.13%; in assay [2] it was 4.81%; in [3] it was 6.48%. Besides, the inhibition turned out to be 8.52% in [4], 8.99% in [5], 18.6% in [6] and 9.34% in [7].
Consider `O=S(=O)(CCOCc1ccc(-c2ccc3ncnc(Nc4ccc(OCc5cccc(F)c5)c(Cl)c4)c3c2)o1)c1ccccc1`, for which the inhibition was 2.25% in assay [8]; -3.02% in assay [9]; 1.89% in assay [10]; -3.01% in [1]; -2.3% in assay [2]; -1.7% in [3]. Besides, the inhibition in assay [4] amounted to 0.9%; in assay [5] it was 2.2%; in [6], 5.8%; in [7], 8%.
As for `CCOc1nccc2c1nc(-c1nonc1N)n2CC`, the inhibition was 5.62% in assay [8]; -0.04% in [9]; 4.96% in assay [10]; 2.57% in assay [1]; 1.93% in [2]; 2.43% in [3]. Besides, the inhibition in assay [4] was 6.98%; in assay [5] it was 11.7%; in assay [6], -8.98%; in [7] it was 9.96%.
On to `Cc1ccc(C(=O)NC2CC2)cc1-c1ccc2[nH]ncc2c1`, for which the inhibition was -3.14% in assay [8]; -2.32% in assay [9]; -5.63% in [10]; -1.76% in [1]; -1.67% in assay [2]; -6.73% in [3]. Besides, the inhibition in assay [4] was -6.53%; in [6], -8.91%.
In the case of `CS(=O)(=O)CCNCc1nc(-c2ccc3ncnc(Nc4ccc(OCc5cccc(C(F)(F)F)c5)cc4)c3c2)cs1`, the inhibition is -0.12% in [8]; -2.33% in assay [9]; -3.57% in assay [10]; 1.44% in assay [1]; 0.05% in [2]; 2.99% in assay [3]. The inhibition in [4] was found to be 3.51%; in assay [5], 0.66%; in [6] it was 7.07%; in [7], 0.86%.
On to `COc1cccc(-n2ncc3c(N/N=C/c4ccc(C)cc4)ncnc32)c1`, for which the inhibition in assay [8] came out at 2.25%; in assay [9], 1.79%; in assay [10], 2.55%; in [1] it was 2.45%; in [2], 1.1%; in assay [3], 3.28%. The inhibition in [4] was 3.46%; in assay [5], 7.44%; in assay [6], 11.3%; in [7] it was 6.77%.
Regarding `Nc1nccc(C#Cc2cncnc2Nc2ccc(OCc3cccc(F)c3)c(Cl)c2)n1`, the inhibition was 0.65% in assay [1]; 1.27% in assay [2]; 1.8% in assay [3]; 3.27% in assay [4]; 6.14% in [5]; -0.84% in assay [6]. The inhibition in [7] turned out to be 9.67%.
